Results on nine molecules are retold here after PubChem BioAssay (NCI).

SMILES strings stand for the structures. About 83,000 compounds went through this panel and 20% of them were active in at least one assay; those are over-represented in the sample as a whole.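 How to read the values: 0–100, growth inhibition (40 = 60% inhibited); 0, no net growth; -100 to 0, cell death (-40 = 40% of starting cells died; -100 = all dead).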 Values without a mark were called inactive. Active and inactive are the calls of the source. The calls were made as follows: active = growth percent below 10; inactive = the rest.

Common to all, as to assay: NCI-60 one-dose screen, 48 h (100 = growth as untreated, 0 = no growth, -100 = all killed)
Common to all, as to conditions: 10 µM unless noted

The test system of assay [1] is NCI-H23 lung.
Assay [2] deals with NCI-H226 lung.
For assay [3], the system named is NCI-H322M lung.
Assay [4] has as its system HOP-62 NSCLC.
The test system of assay [5] is NCI-H460 lung.
The subject of assay [6] is HOP-92 NSCLC.
Assay [7] has as its system NCI-H522 lung.
For assay [8], the system named is A549/ATCC NSCLC.
Assay [9] deals with 786-0 renal.
The test system of assay [10] is COLO 205 colon.
For assay [11], the system named is DU-145 prostate.
Assay [12] deals with K-562 leukemia.
Assay [13] concerns MALME-3M melanoma.
The test system of assay [14] is MDA-MB-231 breast.
The subject of assay [15] is SF-268 CNS.
Assay [16] has as its system SF-295 CNS.
Assay [17] concerns SF-539 CNS.
Assay [18] concerns UACC-257 melanoma.
Assay [19] concerns M14 melanoma.
Assay [20] relates to RXF 393 renal.

Turning to `Cc1nc([N+](=O)[O-])c(Sc2nncc(-c3ccccc3)n2)n1C`, the growth in assay [1] is 82.1%; in assay [2], 80.1%; in [3], 92.1%; in assay [4], 95.4%; in assay [5], 110%; in assay [6] it was 93.1%. The growth was 95.2% in assay [7]; 95.9% in assay [8]; 94% in assay [9]; 74.5% in [10]; 67.3% in [11]; 89.7% in assay [12]. Further, the growth in [13] is -7.36% (active); in [14], 92.6%; in assay [15], 93.5%; in assay [16], 144%; in assay [17] it was 106%; in assay [18], 29.8%. The growth in [19] was 88.2%.
Consider `COc1ccc2c(c1OC)OCC(CN(C)C)C2=O` (centres undefined), for which the growth in assay [1] was 104%; in assay [2], 97.6%; in [3] it was 111%; in assay [4], 100%; in assay [5] it was 122%; in [6], 52.1%. Moreover, the growth is -81% (active) in [7]; 98.9% in [8]; 92.7% in [9]; -75.2% (active) in assay [10]; 91.9% in assay [11]; -100% (active) in assay [12]. Besides, the growth in [13] is 71.5%; in assay [14] it was 96.7%; in assay [20] it was 98%; in [15] it was 110%; in assay [16], 96.2%; in assay [17] it was 97.1%. In addition, the growth is 99.1% in assay [18] and 98.5% in assay [19].
As for `N#CC(=C1SCS1)[N+](=O)[O-]`, the growth in assay [1] was 43.9%; in assay [2], 75.3%; in [3], 70.7%; in [4], 41.7%; in [5], -6.65% (active); in [6] it was 63%. The growth was -40.3% (active) in [7]; 20.9% in assay [8]; 21.8% in [9]; -21.5% (active) in assay [10]; 2.38% (active) in assay [11]; 28.4% in assay [12]. Also, the growth is 21.4% in [13]; 16% in assay [14]; 12.2% in assay [20]; 34.9% in assay [15]; 35.9% in [16]; 11.5% in assay [17]. The growth in assay [18] was 35.3%; in assay [19], -1.46% (active).
`CC1C(c2ccccc2)OCCN1C(=S)Nc1ccc(S(=O)(=O)N2CCCCC2)cc1` (centres undefined): the growth in assay [1] is 98.6%; in assay [2] it was 91.6%; in assay [3], 108%; in assay [4], 109%; in assay [5], 104%; in assay [6] it was 78.2%. Also, the growth in assay [7] is -34.1% (active); in assay [8] it was 102%; in assay [9] it was 109%; in assay [10] it was 108%; in assay [11], 104%; in assay [12], 109%. Moreover, the growth in assay [13] is 96.5%; in assay [14], 86%; in [20] it was 95.5%; in [15], 109%; in [16], 99.2%; in assay [18], 91.5%. In addition, in assay [19], the growth was 94.5%.
Take `Cc1cccc2c(N)c3ccccc3nc12`: the growth in assay [1] was -39.6% (active); in assay [2] it was -9.22% (active); in assay [3], -2.56% (active); in [4] it was -7.52% (active); in assay [5], -17.4% (active); in assay [6] it was -20.4% (active). Further, the growth was -36% (active) in assay [7]; -68.6% (active) in [8]; -9.45% (active) in assay [9]; -48.2% (active) in assay [10]; 6.74% (active) in assay [11]; 6.25% (active) in assay [12]. Moreover, the growth is -37.2% (active) in assay [13]; -24.2% (active) in assay [14]; -48.2% (active) in [20]; -1.12% (active) in assay [15]; 5.09% (active) in [16]; -22.2% (active) in assay [18]. The growth in assay [19] was -55% (active).
Turning to `COc1cc(OC)c(/C=C/c2c3ccccc3cc[n+]2C)c(OC)c1`, the growth in [1] is 17.3%; in assay [2] it was 33.3%; in [3], 32.9%; in assay [4], 35.3%; in [5] it was 10.8%; in assay [6], 36.6%. For the same molecule, the growth was -19.3% (active) in [7]; 14.7% in [8]; 62.8% in assay [9]; -35.3% (active) in assay [10]; 36.5% in assay [11]; 5.35% (active) in [12]. Further, the growth is 33.3% in assay [13]; 42.4% in assay [14]; 26.3% in assay [15]; -32.3% (active) in [16]; 31.9% in assay [17]; -16.7% (active) in assay [18]. Moreover, the growth in assay [19] was 41.7%.
As for `CCCCOS(=O)(=O)c1ccccc1`, the growth in assay [1] is 104%; in assay [2] it was 97.9%; in assay [3] it was 98%; in assay [4], 96.9%; in [5], 115%; in [6], 122%. The growth in assay [7] is 111%; in assay [8], 116%; in [9], 101%; in assay [10], 134%; in [11], 112%; in [12] it was 106%. Further, the growth is 94.5% in [13]; 106% in assay [14]; 105% in assay [15]; 120% in [16]; 102% in assay [17]; 106% in [18]. Also, in assay [19], the growth is 112%.
On to `O=C1C(=O)c2cccnc2-c2ncccc21`, for which the growth in assay [1] is -68.3% (active); in [2] it was -28.7% (active); in [3], 20.5%; in assay [4], -44.7% (active); in assay [5] it was -57.3% (active); in assay [6], -36.9% (active). Moreover, the growth in assay [7] is 5.23% (active); in [8], 6.49% (active); in assay [9] it was -94.1% (active); in assay [10] it was -88.5% (active); in [11], -74% (active); in assay [12], -23.4% (active). The growth is -12.6% (active) in assay [13]; -39.3% (active) in assay [14]; -94.5% (active) in [15]; 2.62% (active) in [16]; -97% (active) in [17]; 0.671% (active) in assay [18]. In addition, the growth in assay [19] was -92.6% (active).
With `COC(=O)Nc1nc2ccc(C3(c4ccc(F)cc4)OCCO3)cc2[nH]1`, the growth in assay [1] was 47.4%; in [2], 63.9%; in assay [3], 51.7%; in [4], 35.8%; in assay [5], 10.4%; in assay [6], 41.1%. The growth was -37.2% (active) in assay [7]; 21.7% in assay [8]; 51% in assay [9]; 0.171% (active) in [10]; 12.2% in assay [11]; 9.31% (active) in assay [12]. Also, the growth is 31.1% in assay [13]; 30.3% in assay [14]; 0.251% (active) in assay [20]; 50.5% in assay [15]; 4.04% (active) in [16]; -13.9% (active) in assay [17]. Further, the growth in [18] was 45.5%; in assay [19], 23.3%.
